From PubChem BioAssay (Tox21) come the findings set out here.

The structures appear in SMILES notation. Calls of active or inactive are those of the source. Unless noted, calls follow the shape of the dose curve; as a rule, active = well fitted curve in the direction sought with a large enough effect in the repeat runs; inconclusive = weak or mixed curves; inactive = no such curve, though single readings can be large; an effect the other way counts as inactive or inconclusive.

Assay [1] in a line: qHTS assay to identify small molecule antagonists of the thyroid receptor (TR) signaling pathway - cell viability counter screen (AID 743064). Also: nearly all actives have a fitted effect of over 50% in size. Also: potency is read from the fitted curve at half-maximal effect. A digest of the protocol:
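Fluorescence from CellTiter-Fluor, added after 23.5 h exposure at 37 °C, reported viability of GH3.TRE-Luc cells co-treated with compound and 1 nM T3. Measured in the same wells as the luciferase TR readout.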

The nature of assay [2]: qHTS assay to identify small molecule antagonists of the thyroid receptor (TR) signaling pathway (AID 743065). Also: nearly all actives have a fitted effect of over 55% in size. Also: potency is read from the fitted curve at half-maximal effect. A digest of the protocol:
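GH3.TRE-Luc rat pituitary cells carrying two TR response elements driving luciferase were plated for 4 h, given compound plus 1 nM T3 (final), and incubated 23.5 h at 37 C. ONE-Glo luminescence measured reporter inhibition; CellTiter-Fluor fluorescence tracked cytotoxicity.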

Assay [3] deals with thyroid hormone receptor (rat, GH3 cells). The assay can be described thus: qHTS assay to identify small molecule agonists of the thyroid receptor (TR) signaling pathway (AID 743066; calls by dose curve).
The nature of assay [4]: qHTS assay to identify small molecule antagonists of the estrogen receptor alpha (ER-alpha) signaling pathway - cell viability counter screen (AID 743074; calls by dose curve;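 also: HEK293 cells carrying ER-alpha-UAS-bla reporter stimulated with 17beta-estradiol; nearly all actives have a fitted effect of over 45% in size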).
For assay [5], the target named is Estrogen receptor (Homo sapiens) (UniProt P03372). The assay can be described thus: qHTS assay to identify small molecule agonists of the estrogen receptor alpha (ER-alpha) signaling pathway (AID 743075; calls by dose curve;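 also: HEK293 GripTite cells with ER-alpha and UAS-driven beta-lactamase reporter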; also: potency is read from the fitted curve at half-maximal effect).
Estrogen receptor (Homo sapiens), sequence (P03372 whole entry, looked up): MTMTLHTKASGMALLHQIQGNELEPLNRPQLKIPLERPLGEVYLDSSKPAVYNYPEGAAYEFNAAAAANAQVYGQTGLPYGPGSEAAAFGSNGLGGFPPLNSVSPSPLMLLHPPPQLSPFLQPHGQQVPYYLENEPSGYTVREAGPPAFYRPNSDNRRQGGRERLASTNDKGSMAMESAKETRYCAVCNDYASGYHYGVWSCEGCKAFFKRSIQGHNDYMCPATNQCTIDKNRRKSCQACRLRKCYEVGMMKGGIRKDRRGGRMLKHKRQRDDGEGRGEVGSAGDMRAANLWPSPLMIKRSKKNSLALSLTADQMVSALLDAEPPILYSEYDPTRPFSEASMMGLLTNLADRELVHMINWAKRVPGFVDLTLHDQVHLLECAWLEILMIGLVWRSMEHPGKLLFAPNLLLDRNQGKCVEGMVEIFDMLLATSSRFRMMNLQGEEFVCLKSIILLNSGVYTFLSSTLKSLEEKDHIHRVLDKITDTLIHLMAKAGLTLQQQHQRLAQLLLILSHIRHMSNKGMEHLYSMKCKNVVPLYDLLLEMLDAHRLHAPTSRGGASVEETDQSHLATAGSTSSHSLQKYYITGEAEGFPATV
For assay [6] the target is unchanged. The assay can be described thus: qHTS assay to identify small molecule agonists of the estrogen receptor alpha (ER-alpha) signaling pathway using the BG1 cell line (AID 743079). Also: nearly all actives have a fitted effect of over 20% in size. Also: potency is read from the fitted curve at half-maximal effect.
The target in assay [7] is Aromatase (Homo sapiens) (UniProt P11511). The assay can be described thus: qHTS assay to identify aromatase inhibitors (AID 743083). Also: nearly all actives have a fitted effect of over 55% in size. Also: potency is read from the fitted curve at half-maximal effect.
Aromatase (Homo sapiens), sequence (P11511 whole entry, looked up): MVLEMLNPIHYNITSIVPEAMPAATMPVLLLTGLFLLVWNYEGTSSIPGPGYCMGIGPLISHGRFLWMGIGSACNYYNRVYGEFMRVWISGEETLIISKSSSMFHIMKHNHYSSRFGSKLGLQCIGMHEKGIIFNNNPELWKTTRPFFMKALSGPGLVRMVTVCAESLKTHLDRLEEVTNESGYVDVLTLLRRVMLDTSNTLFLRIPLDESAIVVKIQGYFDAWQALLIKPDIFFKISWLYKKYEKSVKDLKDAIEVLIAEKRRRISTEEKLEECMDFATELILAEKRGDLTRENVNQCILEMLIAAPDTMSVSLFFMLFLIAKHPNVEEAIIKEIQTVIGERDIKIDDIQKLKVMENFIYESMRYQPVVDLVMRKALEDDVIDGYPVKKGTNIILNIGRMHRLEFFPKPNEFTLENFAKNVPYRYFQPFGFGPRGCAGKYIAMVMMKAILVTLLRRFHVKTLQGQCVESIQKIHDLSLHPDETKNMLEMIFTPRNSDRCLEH
Assay [8] can be described thus: qHTS assay to identify small molecule antagonists of the estrogen receptor alpha (ER-alpha) signaling pathway using the BG1 cell line - cell viability counter screen (AID 743081).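 Also: compound given together with 17beta-estradiol as the ER stimulus; series mostly up to about 70 µM; nearly all actives have a fitted effect of over 45% in size.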
Assay [9] is described as follows: qHTS assay to identify small molecule antagonists of the estrogen receptor alpha (ER-alpha) signaling pathway using the BG1 cell line (AID 743080; calls by dose curve;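 also: BG1 cells stimulated with 17beta-estradiol alongside compound; series mostly up to about 70 µM; nearly all actives have a fitted effect of over 25% in size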). A digest of the protocol: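 Luminescence from a 4×ERE-luciferase reporter in BG1-Luc-4E2 cells served as read-out. Cells, pre-cultured 5 days in stripped-serum phenol-red-free medium, were exposed to compound with 17beta-estradiol co-stimulation for 21.5 h at 37 C.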

Assay [10] has as its target Estrogen receptor (Homo sapiens) (UniProt P03372). The assay can be described thus: qHTS assay to identify small molecule antagonists of the estrogen receptor alpha (ER-alpha) signaling pathway (AID 743069; active = well fitted curve in the direction sought with a large enough effect in the signal ratio in the repeat runs, not every such curve was filed as active; inconclusive = weak or mixed curves, or effect the other way; inactive = no such curve, though single readings can be large or run the other way; the % refers to the signal ratio). A digest of the protocol: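 A 17beta-estradiol challenge was applied right after compound transfer to ER-alpha-UAS-bla HEK293 cells previously kept in charcoal-stripped serum. Plates stood 18 hr at 37C and 5% CO2; fluorescence was read following 2 hr FRET substrate loading at room temperature.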

Consider `CCn1nc(Cc2ccccc2)cc1C1CCN(C[C@H]2C[C@H](N(C)[C@@H](C(=O)O)C(C)C)C[C@@H]2c2cccc(F)c2)CC1`, for which the Potency is 27.3 µM (active) in [1] and 61.1 µM (active) in assay [2]. Further, the result in [3] and in assay [4] was inactive. Also, the Potency result in assay [5], in [6] and in assay [7] was “inactive” throughout.

For the compound `CC(CCl)OC(C)CCl` (stereo unspecified), the Potency entry in assay [1], in assay [2], in [5], in assay [6] and in assay [8] was “inactive” throughout. The call in assay [3] and in assay [4] was inactive.

Regarding `Cc1ccccc1CCO`, the Potency result in [1], in assay [2], in assay [5], in assay [6], in assay [9] and in assay [8] was “inactive” throughout. In assay [7], the Potency entry is “inactive”. For the same compound, the outcome in assay [3] and in assay [4] was inactive.

Turning to `CC1(C)[C@@H]2CC[C@]3(C2)[C@@H]1C(=O)CCC3(C)C`, the Potency result in [1], in assay [2], in [10], in assay [5], in assay [6] and in assay [9] was “inactive” in each case. Besides, in assay [8], the Potency result is “inactive”. In addition, in assay [3], the compound was called inactive.

Take `Oc1ccc(Oc2ccccc2)cc1`: the Potency was 41 µM (active) in [1], 20.6 µM (active) in [2], 0.0736 µM [inconclusive] (active) in [5] and 7.3 µM (active) in assay [6]. Besides, the compound was called inactive in [3] and in assay [4]. The Potency entry in assay [8] was “inactive”.

Consider `CCCCCCCCCCCCSCCOCCO`, for which the Potency entry in assay [1], in assay [2], in assay [10], in [5], in assay [6] and in [8] was “inactive” in each case. Also, the Potency result in assay [7] is “inactive”. Further, the call in assay [3] and in [4] was inactive.

Turning to `CC1(C)C(=O)NC(=O)N1CO`, the Potency result in assay [1], in assay [2], in assay [10], in assay [5], in [8] and in assay [7] was “inactive” each time. Also, the result in [3] and in assay [4] was inactive.

For the compound `O=C(Cl)c1ccc(F)c(Cl)c1`, the Potency entry in assay [1], in assay [2], in assay [5], in [9], in assay [8] and in assay [7] was “inactive” in each case. Also, the compound was called inactive in [3] and in [4].

In the case of `CCc1ccc2c(c1)C(=O)c1ccccc1C2=O`, the Potency result in assay [1], in assay [2], in assay [5], in assay [8] and in assay [7] was “inactive” throughout. The call in assay [3] and in assay [4] was inactive. Also, the Potency in assay [6] is 27.3 µM (active).

Take `O=C(OCCCCCOC(=O)c1ccccc1)c1ccccc1`: the Potency result in assay [1], in assay [2], in assay [5], in assay [8] and in assay [7] was “inactive” in each case. Also, the call in assay [3] and in assay [4] was inactive.

On to `CCOC(OCC)OCC`, for which the Potency result in [1], in [2], in assay [10], in assay [5], in assay [6] and in assay [8] was “inactive” each time. In addition, the Potency result in assay [7] is “inactive”. Besides, the outcome in assay [3] and in [4] was inactive.

Consider `Cc1cc(N)n(-c2ccccc2)n1`, for which the Potency entry in assay [1], in assay [2], in assay [5], in [8] and in assay [7] was “inactive” throughout. Further, the compound was classed as inactive in assay [3] and in assay [4].

With `CCCC1CCCC(=O)O1` (stereo unspecified), the Potency result in [1], in [2], in assay [5], in assay [6], in assay [9] and in [8] was “inactive” throughout. In assay [7], the Potency result is “inactive”. Moreover, the outcome in assay [3] and in assay [4] was inactive.

Take `CCOc1cc(OCC)c(C(C)=O)cc1OCC`: the Potency in assay [1] is 19 µM (active); in [7], 26.8 µM (active). Moreover, the Potency entry in assay [2], in assay [5] and in assay [9] was “inactive” in each case. Further, the compound was called inactive in assay [3] and in [4].

Consider `CCCCCCOC(=O)c1ccccc1`, for which the Potency entry in assay [1], in assay [2], in assay [10], in [5], in assay [6] and in assay [8] was “inactive” in each case. Moreover, the Potency entry in [7] was “inactive”. Also, the call in assay [3] and in assay [4] was inactive.

As for `Nc1ccc(-c2ccc(F)cc2)cc1`, the Potency entry in assay [1], in assay [2], in assay [5], in [8] and in assay [7] was “inactive” throughout. Further, the compound was called inactive in assay [3] and in [4]. For the same compound, the Potency in [6] is 54.5 µM (active).

For `CC1(C)CC(O)CC(C)(C)N1[O]`, the Potency entry in assay [1], in [2], in assay [5], in assay [6], in assay [8] and in assay [7] was “inactive” each time. The compound was classed as inactive in assay [3] and in assay [4].

`CNc1ccccc1`: the Potency result in assay [1], in [2], in assay [10], in assay [5], in assay [6] and in assay [8] was “inactive” each time. The Potency result in assay [7] was “inactive”. The result in assay [3] and in assay [4] was inactive.

In the case of `O=C(c1ccc(Cl)cc1)c1ccc(Cl)cc1`, the Potency entry in [1], in assay [2], in [5], in assay [6], in assay [9] and in [8] was “inactive” each time. Also, in assay [7], the Potency result is “inactive”. Moreover, the outcome in assay [3] and in assay [4] was inactive.

`S=c1[nH][nH]c(=S)s1`: the Potency result in assay [1], in [2], in [5], in assay [6], in [9] and in assay [8] was “inactive” each time. The Potency entry in [7] was “inactive”. In addition, the outcome in [3] and in assay [4] was inactive.

Turning to `CCC(CC)C(=O)O`, the Potency entry in assay [1], in [2], in [5], in assay [6], in assay [8] and in assay [7] was “inactive” throughout. The result in assay [3] and in assay [4] was inactive.

`COC(=O)/C=C/C(C)=C\C=C\C(C)=C\C=C\C=C(C)\C=C\C=C(C)\C=C\C(=O)O`: the Potency entry in assay [1], in [2], in [10], in assay [5], in assay [8] and in [7] was “inactive” in each case. The result in assay [3] and in assay [4] was inactive.

In the case of `Cc1cc(C)c(C)c(O)c1`, the Potency entry in [1], in [2], in [5], in [6], in assay [9] and in [8] was “inactive” throughout. The Potency result in assay [7] is “inactive”. For the same compound, the result in assay [3] and in assay [4] was inactive.

For the compound `CCCCOc1ccc(N)cc1`, the Potency result in assay [1], in assay [2], in [10], in assay [5], in assay [8] and in assay [7] was “inactive” each time. The outcome in assay [3] and in [4] was inactive.

In the case of `O=C(Nc1ccc2c(c1)Cc1ccccc1-2)C(F)(F)F`, the Potency entry in assay [1], in assay [2], in assay [8] and in assay [7] was “inactive” in each case. Also, the result in assay [3] and in assay [4] was inactive.

As for `O=C1c2ccccc2C(=O)c2c1ccc(O)c2O`, the Potency entry in assay [1], in [2], in assay [8] and in [7] was “inactive” in each case. Besides, the result in [3] and in [4] was inactive.

As to `O=C(O)c1ccncc1`, the Potency result in assay [1], in [2], in [8] and in assay [7] was “inactive” each time. Besides, the call in [3] and in assay [4] was inactive.

Consider `Cc1cc(SC2=C(O)C[C@@](CCc3ccc(N)cc3)(C(C)C)OC2=O)c(C(C)(C)C)cc1CO`, for which the Potency entry in assay [1], in assay [2], in [8] and in assay [7] was “inactive” each time. Also, the call in assay [3] and in assay [4] was inactive.

As to `Cc1cccc(C)c1NC(=O)CN1CCCC1`, the Potency entry in [1], in [2], in [8] and in assay [7] was “inactive” throughout. The outcome in [3] and in assay [4] was inactive.

`CCOc1ccc2c(c1)C(C)CC(C)(C)N2` (stereo unspecified): the Potency result in assay [1], in [2], in assay [8] and in [7] was “inactive” each time. The call in assay [3] and in [4] was inactive.
